One compound from ChEMBL document CHEMBL2218924, “A broad activity screen in support of a chemogenomic map for kinase signalling research and drug discovery” (Biochem J, 2013) can be followed below.

Structures are written as SMILES.

In experiment [1] the target is Tyrosine-protein kinase SYK (Homo sapiens) (UniProt P43405). The conditions noted are these: at 10 µM.
Experiment [2] addresses T1, Mitogen-activated protein kinase kinase kinase 7 (Homo sapiens) (UniProt O43318).
T1 sequence (whole entry): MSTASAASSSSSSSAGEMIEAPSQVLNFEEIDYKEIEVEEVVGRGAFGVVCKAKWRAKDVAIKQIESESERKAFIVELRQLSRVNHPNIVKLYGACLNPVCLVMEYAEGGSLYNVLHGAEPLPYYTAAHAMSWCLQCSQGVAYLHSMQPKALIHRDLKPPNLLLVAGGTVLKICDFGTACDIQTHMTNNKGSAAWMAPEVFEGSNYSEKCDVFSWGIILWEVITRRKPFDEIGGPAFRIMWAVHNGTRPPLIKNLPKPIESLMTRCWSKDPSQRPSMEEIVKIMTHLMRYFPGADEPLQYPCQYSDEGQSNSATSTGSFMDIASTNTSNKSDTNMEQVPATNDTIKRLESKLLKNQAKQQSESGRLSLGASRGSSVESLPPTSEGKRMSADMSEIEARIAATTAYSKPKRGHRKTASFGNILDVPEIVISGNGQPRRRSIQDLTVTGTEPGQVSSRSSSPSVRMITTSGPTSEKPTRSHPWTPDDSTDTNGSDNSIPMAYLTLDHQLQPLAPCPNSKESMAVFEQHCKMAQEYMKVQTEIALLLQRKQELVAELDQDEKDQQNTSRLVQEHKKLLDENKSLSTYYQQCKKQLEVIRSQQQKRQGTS
The conditions noted are these: at 10 µM.

Experiment [3] concerns the target T2, Serine/threonine-protein kinase TAO1 (Homo sapiens) (UniProt Q7L7X3).
T2 sequence (whole entry): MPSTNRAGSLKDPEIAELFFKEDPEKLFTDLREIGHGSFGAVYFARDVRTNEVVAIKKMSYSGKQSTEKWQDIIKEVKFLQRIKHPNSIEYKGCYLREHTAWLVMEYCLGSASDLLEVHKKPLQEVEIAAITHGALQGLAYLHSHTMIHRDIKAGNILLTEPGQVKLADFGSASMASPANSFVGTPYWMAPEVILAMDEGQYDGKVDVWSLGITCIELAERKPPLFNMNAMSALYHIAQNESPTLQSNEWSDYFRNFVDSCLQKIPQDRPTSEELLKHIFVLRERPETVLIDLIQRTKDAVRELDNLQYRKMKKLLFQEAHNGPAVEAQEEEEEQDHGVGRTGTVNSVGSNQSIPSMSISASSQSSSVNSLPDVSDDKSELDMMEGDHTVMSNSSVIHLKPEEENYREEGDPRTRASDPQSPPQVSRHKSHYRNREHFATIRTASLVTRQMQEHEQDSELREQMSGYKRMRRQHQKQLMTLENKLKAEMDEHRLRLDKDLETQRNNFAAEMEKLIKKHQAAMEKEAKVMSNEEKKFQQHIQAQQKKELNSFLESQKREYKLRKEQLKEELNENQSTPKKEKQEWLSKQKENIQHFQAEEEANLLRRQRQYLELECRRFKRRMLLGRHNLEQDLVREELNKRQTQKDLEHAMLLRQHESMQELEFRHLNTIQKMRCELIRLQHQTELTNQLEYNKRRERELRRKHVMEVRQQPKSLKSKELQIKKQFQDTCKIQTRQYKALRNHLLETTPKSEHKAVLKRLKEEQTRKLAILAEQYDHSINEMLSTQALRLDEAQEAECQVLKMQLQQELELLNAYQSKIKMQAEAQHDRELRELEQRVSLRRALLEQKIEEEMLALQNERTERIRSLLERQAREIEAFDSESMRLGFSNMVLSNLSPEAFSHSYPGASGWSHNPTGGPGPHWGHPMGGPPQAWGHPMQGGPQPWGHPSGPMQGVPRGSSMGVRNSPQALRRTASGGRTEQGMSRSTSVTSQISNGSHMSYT
The conditions noted are these: at 10 µM.

Experiment [4] deals with T3, Serine/threonine-protein kinase TAO2 (Homo sapiens) (UniProt Q9UL54).
T3 sequence (whole entry): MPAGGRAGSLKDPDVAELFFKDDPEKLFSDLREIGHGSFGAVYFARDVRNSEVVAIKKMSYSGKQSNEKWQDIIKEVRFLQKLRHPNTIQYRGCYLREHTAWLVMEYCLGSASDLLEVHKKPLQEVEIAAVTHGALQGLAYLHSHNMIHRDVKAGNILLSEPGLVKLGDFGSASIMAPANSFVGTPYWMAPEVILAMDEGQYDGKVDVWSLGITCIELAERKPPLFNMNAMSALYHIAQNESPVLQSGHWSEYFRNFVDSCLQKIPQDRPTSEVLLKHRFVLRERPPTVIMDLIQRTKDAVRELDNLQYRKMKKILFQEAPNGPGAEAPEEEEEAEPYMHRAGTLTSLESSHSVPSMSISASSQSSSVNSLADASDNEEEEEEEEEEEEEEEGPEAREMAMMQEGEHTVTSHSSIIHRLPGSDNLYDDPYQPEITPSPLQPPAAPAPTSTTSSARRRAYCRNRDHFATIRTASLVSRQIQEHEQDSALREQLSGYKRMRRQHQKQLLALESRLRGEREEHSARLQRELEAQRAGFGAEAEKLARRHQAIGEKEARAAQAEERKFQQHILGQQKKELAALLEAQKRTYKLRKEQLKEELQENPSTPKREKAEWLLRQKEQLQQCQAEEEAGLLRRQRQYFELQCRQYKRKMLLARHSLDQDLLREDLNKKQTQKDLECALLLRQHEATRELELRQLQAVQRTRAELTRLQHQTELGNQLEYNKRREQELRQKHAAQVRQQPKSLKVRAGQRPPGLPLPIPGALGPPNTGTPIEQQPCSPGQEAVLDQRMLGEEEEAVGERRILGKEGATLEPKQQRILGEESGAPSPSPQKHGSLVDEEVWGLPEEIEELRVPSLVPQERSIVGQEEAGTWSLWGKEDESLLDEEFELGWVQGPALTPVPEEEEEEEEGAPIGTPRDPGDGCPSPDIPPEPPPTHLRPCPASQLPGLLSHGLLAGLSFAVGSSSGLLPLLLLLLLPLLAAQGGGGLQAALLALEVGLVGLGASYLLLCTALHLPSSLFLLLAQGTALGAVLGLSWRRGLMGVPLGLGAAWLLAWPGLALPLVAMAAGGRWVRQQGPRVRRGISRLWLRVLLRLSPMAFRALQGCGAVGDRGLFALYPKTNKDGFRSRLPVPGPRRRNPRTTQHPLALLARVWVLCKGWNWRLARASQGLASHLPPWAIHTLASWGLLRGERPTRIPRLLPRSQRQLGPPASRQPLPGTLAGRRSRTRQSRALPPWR
The conditions noted are these: at 10 µM.

The target in experiment [5] is T4, Serine/threonine-protein kinase TAO3 (Homo sapiens) (UniProt Q9H2K8).
T4 sequence (whole entry): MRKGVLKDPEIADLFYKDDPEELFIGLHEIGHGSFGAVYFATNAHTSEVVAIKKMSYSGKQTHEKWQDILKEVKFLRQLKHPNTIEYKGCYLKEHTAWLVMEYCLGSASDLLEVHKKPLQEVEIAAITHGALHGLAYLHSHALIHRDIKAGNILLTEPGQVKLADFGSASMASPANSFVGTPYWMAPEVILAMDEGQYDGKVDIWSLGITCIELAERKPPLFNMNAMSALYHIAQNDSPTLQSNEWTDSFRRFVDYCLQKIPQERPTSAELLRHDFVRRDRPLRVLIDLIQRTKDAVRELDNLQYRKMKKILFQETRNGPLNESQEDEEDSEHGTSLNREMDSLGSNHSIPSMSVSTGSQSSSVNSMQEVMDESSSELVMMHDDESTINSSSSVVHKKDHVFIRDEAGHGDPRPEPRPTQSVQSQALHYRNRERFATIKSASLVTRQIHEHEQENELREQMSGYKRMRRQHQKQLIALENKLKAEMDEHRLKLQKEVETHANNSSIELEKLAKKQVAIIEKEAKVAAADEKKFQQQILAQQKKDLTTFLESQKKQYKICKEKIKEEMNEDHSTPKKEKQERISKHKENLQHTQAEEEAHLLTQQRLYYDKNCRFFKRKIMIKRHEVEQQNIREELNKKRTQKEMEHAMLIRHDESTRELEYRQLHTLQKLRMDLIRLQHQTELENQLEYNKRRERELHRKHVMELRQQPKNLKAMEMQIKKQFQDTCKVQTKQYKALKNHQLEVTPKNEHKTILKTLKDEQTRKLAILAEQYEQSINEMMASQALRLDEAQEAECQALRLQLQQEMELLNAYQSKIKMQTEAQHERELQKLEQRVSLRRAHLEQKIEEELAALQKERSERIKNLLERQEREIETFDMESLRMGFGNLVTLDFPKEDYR
The note with it: at 1 µM.

For experiment [6], the target named is T4, Serine/threonine-protein kinase TAO3 (Homo sapiens). The conditions noted are these: at 10 µM.
The target of experiment [7] is T5, Serine/threonine-protein kinase TBK1 (Homo sapiens) (UniProt Q9UHD2).
T5 sequence (whole entry): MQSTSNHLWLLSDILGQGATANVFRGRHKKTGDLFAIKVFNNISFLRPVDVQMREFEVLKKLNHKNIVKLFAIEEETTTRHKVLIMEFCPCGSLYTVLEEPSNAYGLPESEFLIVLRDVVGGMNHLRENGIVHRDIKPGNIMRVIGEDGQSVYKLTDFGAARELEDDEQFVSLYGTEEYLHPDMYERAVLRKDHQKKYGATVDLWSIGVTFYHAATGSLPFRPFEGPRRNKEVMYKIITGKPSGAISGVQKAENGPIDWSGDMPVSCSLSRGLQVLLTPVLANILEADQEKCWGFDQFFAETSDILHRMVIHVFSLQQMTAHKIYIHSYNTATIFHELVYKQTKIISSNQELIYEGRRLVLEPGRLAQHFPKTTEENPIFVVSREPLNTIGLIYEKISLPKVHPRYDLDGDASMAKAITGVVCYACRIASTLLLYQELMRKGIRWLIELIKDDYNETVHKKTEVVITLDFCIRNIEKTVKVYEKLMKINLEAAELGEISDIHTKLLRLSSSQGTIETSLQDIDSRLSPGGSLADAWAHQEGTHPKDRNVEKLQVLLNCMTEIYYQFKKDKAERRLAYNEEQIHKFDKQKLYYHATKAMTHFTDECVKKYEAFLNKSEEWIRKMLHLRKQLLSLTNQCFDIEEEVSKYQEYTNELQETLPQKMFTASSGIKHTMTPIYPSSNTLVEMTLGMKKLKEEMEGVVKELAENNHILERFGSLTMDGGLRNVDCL
The conditions noted are these: at 1 µM.

With `N#CC(C#N)=C(N)/C(C#N)=C/c1ccc(O)cc1`, the residual activity came out at 74% in experiment [1]; 89% in experiment [2]; 81% in experiment [3]; 87% in experiment [4]; 99% in experiment [5]; 85% in experiment [6]. In addition, in experiment [7], the residual activity worked out at 82%.
